The values below come from the supplement of paper PMC6555819.

This experiment relates to VDR:RXRa (NR concentration 270 nM, RXRa partner concentration 90 nM). The experiment is described as follows: PBM binding z-score (relative to random genomic background probes); higher = stronger binding; sequences stand for … in GC…GCGATTGACAGCGTAGAATGAAGG
As for the experimental part:
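Protein-binding microarray (Agilent 4x180K custom design, double-stranded 60-nt probes: 5' GC cap, 34-nt variable region, 24-nt constant primer region; full probe sequence given). Purified or IVT nuclear receptor:RXRα heterodimers (3:1 NR:RXRα, mostly 270:90 nM) or homodimers were incubated for 1 h in PBS with 2% milk and no ligand, then detected with Alexa488 antibodies. Fluorescence from o1-orientation probes (~5 replicates averaged) was converted to z-scores against 500 random hg19 background probes. Variable regions are seed direct-repeat (DR0–DR5) sites, all their single-nucleotide variants and half-site ablations.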
As for ATCTCTAGGTAACCAAGTTTAGTGAATGCCGAAC, the PBM binding z-score worked out at 1.55.
The same measure for CCTGCTAGCTCAATGGTCAGCTAAAGCAGCTCGC: -0.686; for CGTCCAAGGTCATAGGAGGTGAGTGAAGACAGAT: 4.7; for CGTCCACGGTCAATGCTAGGTCAGTGAAAGCATT: 0.36.
The same measure for TCTTGTAGATCAAGTAGGTTAAGAAAGCCTGAGT: 0.698.
GGAACGAGGGCAAGTTGGTAGCAGAGTTTGATGG came in with a PBM binding z-score of 1.03.
Take TCTAGTTGGCCACGGAGGTCACACACGACGGGTA: the PBM binding z-score turned out to be 3.97.
CCGACTGGGGCGAAGGTTACCATACTCAGTACGA showed a PBM binding z-score of 0.0154.
The value for TCTAGATGGTCAAAGGTCACACACTCGAAATGCG was 5.33; that for ACAGACAGGTGAGTGAAGGTTACTCAGCTGGACG was 0.088.
Turning to TAGCCCAGGTCATGGGCCAGTATACCACGCGAAC, the PBM binding z-score is 2.64.
ACAACGAGGGCAATGAGTTGATAGCACGGGTGGC: the PBM binding z-score stood at 5.13.
In the case of ATCTCTAGGTAAAAGTTAAGTGAATCCCGAGGAT, the PBM binding z-score is -0.0664.
Sequence CCTTACGGGTCACTGACAGGATATAGCATTTGGA gave a PBM binding z-score of 3.36.
Turning to CCAGGCAGGTGAGAAGGTAACTCAGCCTCGATTA, the PBM binding z-score was -0.539.
Sequence TGTCAAAGTCCAAAGGTAACGTAAGTATCCACAC showed a PBM binding z-score of 0.386.
In turn, TCGAGTAGGTTACCAATGGGGCATACAGCTTTCT displayed a PBM binding z-score of 0.221.
The same measure for AGAACGAGGGCACGCTGAGTTGATAGCGGAGTAG: 2.13; for AGAATGAGGTTATTCAGATCAGGGAATTGCGGTC: 2.7; for TCATATAGGTAAAAGTTGAAAGTCGGTGTGGTAA: 1.21.
With TCATATAGGAAAAGGTGAAAGTCGAACGATATGA, the PBM binding z-score amounted to 0.862.
On to CTACCAAGGTGAACTAGGTCGTTGATTACTATTC, for which the PBM binding z-score came out at 3.56.
In turn, GAAACAGGGTCAAGGCCAGAGTACGCGTATTGAT returned a PBM binding z-score of 4.6.
The value for GATACAGGGTCAGCTAGAGGCCAGATTATGGAAA was 3.57.
Sequence TCAGACAAGTGAAGGTAACTCAGGTACGCAGTCG registered a PBM binding z-score of 0.46.
As to GCTTGTAGTTCAAGGTTAAGAAAGACTAAGCTAA, the PBM binding z-score stood at 1.46.
TGATATAGGTAAAAGGTGAAAGTCGGTGTGGTAA: the PBM binding z-score is 1.33.
The sequence TCTTGTAGATCAATAGAGGTTAGGAAAGTGCGCT gave a PBM binding z-score of 1.05.
As to CTACCAAGGTGAACAAGGTGGTTGATTACTATTC, the PBM binding z-score was 1.84.
For TCGAGAAGGTTAGTCGGGGCATTCAGCCAACATA, the PBM binding z-score amounted to 3.71.
ATCCAAAGGTCGTGAGGTGAGTATACAGAAAGGC registered a PBM binding z-score of 3.91.
CAAACTAGGTCACAGAGGTAAAAGTCCGTGCGTA came in with a PBM binding z-score of 4.96.
In turn, TCTTGTAGATCAACCAGGTTAAGAAAGCCTGAGT registered a PBM binding z-score of 1.04.
Turning to ACTCGGAGGACAAAGGTCGGAGCTACGCCAGTGA, the PBM binding z-score is 0.947.
Consider GGAACGAGGGCAAGCTGATAGCAGAGTTTGATGG, for which the PBM binding z-score amounted to 0.0958.
CGTCCAAGGTCAAAGGTCCGTGAAGAGATGACGG showed a PBM binding z-score of 4.62.
Sequence TAGCCTAGGTCACGCGGGCCAGTATAGTGTCGGC returned a PBM binding z-score of 3.35.
For the sequence TCTGCTAGGTCAGTTGGTCTGCTAACGAGCTGCC, the PBM binding z-score was determined as 0.0911.
The same measure for GCAGACAGGTGAAACGCAGGTAACTCTGGGTGGC: -0.545.
The value for GATTGTAGATCAAGGTTAAGAAAGACTAAGCTAA was 0.0632.
